# Source: PubChem BioAssay
# Values without a mark were called inactive. For some assays here: Entries with a potency or affinity are not part of this list. Activity calls are given as the source filed them. Unless noted, how the calls were made is not given here.
# Assays:
# [1] = antimalarial activity against Dd2 strain (AID 2302;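 active means growth inhibition above 50% at the single 2 µM test dose, taken to imply half-maximal potency below 2 µM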;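 further: 0% = DMSO untreated growth and 100% = chloroquine plus artemisinin killed control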); settings: P. falciparum Dd2 in RBCs, LDH growth readout, 72 h; at 2 µM; hits give high values
# [2] = human hepatoma cell viability loss – ATP luminescence, cytotoxicity control for P. falciparum antimalarial project, primary screen (AID 2303;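 active means inhibition above 50%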;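 further: 0% = DMSO wells and 100% = digitonin-killed cells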); settings: HepG2 viability, 24-48 h, at 10 µM, hits give high values
# [3] = target: L-lactate dehydrogenase (Plasmodium falciparum (isolate CDC / Honduras)) (UniProt Q27743); assay: PfLDH activity inhibition – cell lysate, 3D7 strain, counter-screen for P. falciparum growth inhibition project (AID 2304);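 further: 0% = vehicle and 100% = reference inhibitor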; settings: P. falciparum 3D7 crude extract, LDH APAD/NBT absorbance; at 2 µM; hits give high values
# Chain of L-lactate dehydrogenase (Plasmodium falciparum (isolate CDC / Honduras)) (Q27743 whole entry, looked up): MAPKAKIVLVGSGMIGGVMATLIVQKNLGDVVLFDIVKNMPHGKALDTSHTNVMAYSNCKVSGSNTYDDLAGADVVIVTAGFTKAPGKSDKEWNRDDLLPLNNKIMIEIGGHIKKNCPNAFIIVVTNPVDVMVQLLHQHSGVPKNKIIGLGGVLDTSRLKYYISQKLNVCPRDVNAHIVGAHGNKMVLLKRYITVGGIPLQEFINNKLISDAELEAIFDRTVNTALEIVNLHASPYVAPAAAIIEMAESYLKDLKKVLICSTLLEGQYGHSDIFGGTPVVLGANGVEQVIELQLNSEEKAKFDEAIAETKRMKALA
# [4] = inhibition of 3D7 malaria parasite growth – strain 3D7 (AID 2306);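 further: 0% = DMSO wells and 100% = chloroquine plus artemisinin control wells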; settings: P. falciparum 3D7 erythrocytic growth, LDH absorbance, 72 h; at 2 µM; hits give high values
# [5] = target: Calcium-dependent protein kinase 1 (Plasmodium falciparum (isolate 3D7)) (UniProt P62344); assay: PfCDPK1 kinase inhibitors, biochemical, TCAMS library (AID 1159585; cut-off not given, nearly all actives have IC50 up to about 0.98 µM;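 further: inhibitors leave more ATP so luminescence rises with inhibition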); settings: recombinant PfCDPK1, Kinase-Glo ATP depletion luminescence
# Chain of Calcium-dependent protein kinase 1 (Plasmodium falciparum (isolate 3D7)) (P62344 whole entry, looked up): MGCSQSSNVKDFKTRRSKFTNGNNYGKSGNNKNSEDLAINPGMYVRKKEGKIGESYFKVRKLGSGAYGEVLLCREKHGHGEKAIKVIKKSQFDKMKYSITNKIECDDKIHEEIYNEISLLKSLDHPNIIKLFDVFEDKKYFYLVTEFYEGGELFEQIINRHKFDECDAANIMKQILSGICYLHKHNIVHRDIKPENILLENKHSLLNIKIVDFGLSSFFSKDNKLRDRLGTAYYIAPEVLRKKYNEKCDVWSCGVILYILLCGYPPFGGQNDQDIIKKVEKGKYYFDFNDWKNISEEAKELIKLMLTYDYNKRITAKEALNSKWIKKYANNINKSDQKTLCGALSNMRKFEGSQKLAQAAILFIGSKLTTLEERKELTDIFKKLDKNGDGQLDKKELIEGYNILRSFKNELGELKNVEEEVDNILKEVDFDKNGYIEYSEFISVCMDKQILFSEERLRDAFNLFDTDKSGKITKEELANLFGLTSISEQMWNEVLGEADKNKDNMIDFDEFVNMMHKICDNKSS
# [6] = target: Plasmodium falciparum protein kinase 6 (PK6, PF3D7_1337100) (UniProt Q8IDW1); assay: PfPK6 kinase inhibitors, biochemical, TCAMS library (AID 1159586); settings: recombinant PfPK6, Kinase-Glo ATP depletion luminescence
# Chain of Plasmodium falciparum protein kinase 6 (PK6, PF3D7_1337100) (Q8IDW1 1-305): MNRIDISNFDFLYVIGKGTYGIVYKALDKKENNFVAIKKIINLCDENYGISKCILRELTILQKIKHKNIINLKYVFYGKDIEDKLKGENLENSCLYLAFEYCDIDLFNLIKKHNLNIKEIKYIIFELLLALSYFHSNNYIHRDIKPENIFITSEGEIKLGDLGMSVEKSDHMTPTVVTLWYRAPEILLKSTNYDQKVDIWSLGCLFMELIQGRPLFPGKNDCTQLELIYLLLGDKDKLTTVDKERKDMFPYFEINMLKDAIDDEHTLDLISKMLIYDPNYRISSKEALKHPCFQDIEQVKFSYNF
# [7] = target: Protein kinase 7 (PK7), Plasmodium falciparum 3D7 (PF3D7_0213400) (UniProt Q7YTF7); assay: inhibition of Plasmodium PK7 catalytic activity – biochemical, TCAMS antimalarial set, Kinase-Glo luminescence (AID 1159587); settings: recombinant PfPK7, Kinase-Glo ATP depletion luminescence
# Chain of Protein kinase 7 (PK7), Plasmodium falciparum 3D7 (PF3D7_0213400) (Q7YTF7 1-343): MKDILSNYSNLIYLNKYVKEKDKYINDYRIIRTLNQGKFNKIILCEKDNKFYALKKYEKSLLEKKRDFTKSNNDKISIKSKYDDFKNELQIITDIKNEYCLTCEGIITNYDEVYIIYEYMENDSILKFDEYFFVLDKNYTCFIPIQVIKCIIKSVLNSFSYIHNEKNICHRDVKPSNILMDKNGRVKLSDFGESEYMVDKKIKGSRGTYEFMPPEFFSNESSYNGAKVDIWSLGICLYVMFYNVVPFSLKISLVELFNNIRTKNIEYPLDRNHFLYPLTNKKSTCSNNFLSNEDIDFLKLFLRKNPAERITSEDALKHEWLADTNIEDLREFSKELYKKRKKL
# [8] = target: Calcium-dependent protein kinase 4 (Plasmodium falciparum (isolate 3D7)) (UniProt Q8IBS5); assay: PfCDPK4 kinase inhibitors, biochemical, TCAMS library (AID 1159588; cut-off not given, nearly all actives have IC50 up to about 0.91 µM); settings: recombinant PfCDPK4, Kinase-Glo ATP depletion luminescence
# Chain of Calcium-dependent protein kinase 4 (Plasmodium falciparum (isolate 3D7)) (Q8IBS5 whole entry, looked up): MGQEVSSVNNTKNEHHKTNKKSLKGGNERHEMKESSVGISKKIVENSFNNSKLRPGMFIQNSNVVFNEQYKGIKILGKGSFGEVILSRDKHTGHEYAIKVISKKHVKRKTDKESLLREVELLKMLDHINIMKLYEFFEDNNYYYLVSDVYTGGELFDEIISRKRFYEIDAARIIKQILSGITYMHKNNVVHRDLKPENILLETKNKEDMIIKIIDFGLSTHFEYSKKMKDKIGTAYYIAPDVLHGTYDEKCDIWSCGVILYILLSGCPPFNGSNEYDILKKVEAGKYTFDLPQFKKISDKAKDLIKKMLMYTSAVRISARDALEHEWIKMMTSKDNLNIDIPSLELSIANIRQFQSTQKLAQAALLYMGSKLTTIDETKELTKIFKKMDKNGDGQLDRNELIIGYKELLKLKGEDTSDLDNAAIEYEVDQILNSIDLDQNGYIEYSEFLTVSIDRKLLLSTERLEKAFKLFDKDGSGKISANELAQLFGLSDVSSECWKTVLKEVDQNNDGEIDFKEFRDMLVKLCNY
SMILES,growth inhibition [1],inhibition [2],inhibition [3],growth inhibition [4],outcome [5],outcome [6],outcome [7],outcome [8]
CC[C@H](C)CNC(=O)c1cncc(-c2ccc(CNCCCc3ccccc3)cc2)c1,99% (active),19%,-2%,101% (active),inactive,inactive,inactive,inactive
CCOC(=O)C(C(=O)OCC)c1nc(C)ns1,-3%,10%,-3%,99% (active),inactive,inactive,inactive,inactive
COc1ccc(Nc2nc(NC3CCCC3)cc(-c3ccc(OC)cc3)n2)cc1,15%,12%,2%,86% (active),inactive,inactive,inactive,inactive
Clc1ccc2c(NCCCCCCCCNc3ccnc4cc(Cl)ccc34)ccnc2c1,96% (active),2%,4%,99% (active),inactive,inactive,inactive,inactive
CCCCCCCNC(=O)NCC1CCCN(CCCCCNC(=O)/C=C/c2ccc(Cl)c(Cl)c2)C1 (stereo not given),7%,98% (active),-1%,86% (active),inactive,inactive,inactive,inactive
Cc1cccc2[nH]c(-c3ccc(-c4cccc(NC(=O)Cc5cnc[nH]5)c4)cc3)nc12,21%,13%,-4%,98% (active),inactive,inactive,inactive,inactive
O=C(Nc1ccc(Cl)cc1Cl)NC1CCN(CCCCCNC(=O)[C@@H]2C[C@H]2c2ccc(Cl)c(Cl)c2)CC1,30%,67% (active),0%,100% (active),inactive,inactive,inactive,inactive
Cc1cccc2[nH]c(-c3ccc(-c4cccc(CN5CCN(c6ccncc6)CC5)c4)cc3)nc12,99% (active),50% (active),7%,101% (active),inactive,inactive,inactive,inactive
CCNc1cc(C(=O)N[C@@H](Cc2ccccc2)[C@H](O)CNC2CCC(C(C)(C)C)CC2)cc(N2CCCC2=O)c1 (stereo not given in full),98% (active),38%,-3%,98% (active),inactive,inactive,inactive,inactive
Cc1[nH]c(C)c(Cc2ccc(Oc3ccc(OC(F)(F)F)cc3)cc2)c(=O)c1Br,87% (active),29%,-1%,96% (active),inactive,inactive,inactive,inactive
Cc1cc2nc(-c3ccc(/C=C/C(=O)NC4CCN(Cc5ccccc5)CC4)cc3)[nH]c2cc1C,89% (active),18%,-2%,98% (active),inactive,inactive,inactive,inactive
Cn1cc(CN2CCC(OC(c3ccccc3)c3ccc(Cl)cc3)CC2)cn1 (stereo not given),61% (active),39%,5%,94% (active),inactive,inactive,inactive,inactive
O=C(Nc1cccc(CN2CCCN(Cc3ccc(F)cc3)CC2)c1)c1ccc(Cl)c(Cl)c1,17%,27%,7%,95% (active),inactive,inactive,inactive,inactive
Cc1cccc2[nH]c(-c3cccc(-c4ccc(C(=O)NCc5ccccc5S(C)(=O)=O)cc4)c3)nc12,27%,17%,1%,100% (active),inactive,inactive,inactive,inactive
O=C(COC(=O)c1cccc(S(=O)(=O)N2CCc3ccccc32)c1)NNC(=O)c1cccs1,4%,4%,3%,96% (active),inactive,inactive,inactive,inactive
CCC(C)NCCC(c1ccccc1)c1ccccc1O (stereo not given),74% (active),4%,4%,97% (active),inactive,inactive,inactive,inactive
Fc1ccc2nc(-c3cccc(-c4cccc(CNCC5CCCO5)c4)c3)[nH]c2c1 (stereo not given),94% (active),40%,3%,99% (active),inactive,inactive,inactive,inactive
COC(=O)c1cccc(CNCc2cccc(-c3cccc(-c4nc5ccc(F)cc5[nH]4)c3)c2)c1,52% (active),27%,1%,101% (active),inactive,inactive,inactive,inactive
COc1cc2nc(Cl)nc(Nc3ccncc3)c2cc1OC,33%,11%,-2%,86% (active),inactive,inactive,inactive,inactive
O=C(Cn1c(SCc2cccc(F)c2F)cc(=O)c2ccccc21)N(CCn1ccnc1)Cc1ccc(-c2ccc(C(F)(F)F)cc2)cc1,94% (active),20%,-2%,100% (active),inactive,inactive,inactive,inactive

SMILES,growth inhibition [1],inhibition [2],inhibition [3],growth inhibition [4],outcome [5],outcome [6],outcome [7],outcome [8]
CC(C)CCNCc1c(O)ccc2ccccc12,51% (active),9%,2%,95% (active),inactive,inactive,inactive,inactive
Cc1cc(N[C@@H](Cc2ccccc2)C(=O)NCCCOC(C)C)nc(NCC2CCCCC2)n1,25%,17%,-4%,94% (active),inactive,inactive,inactive,inactive
NC1CCN(CCNCc2cccc(-c3ccc(-c4nc5ccc(F)cc5[nH]4)cc3)c2)C1 (stereo not given),4%,8%,2%,99% (active),inactive,inactive,inactive,inactive
Cc1cc(NC(=O)CCN2CCN(c3cccc(Cl)c3Cl)CC2)ccc1N1CCN(C(C)C)CC1,8%,82% (active),7%,99% (active),inactive,inactive,inactive,inactive
CC(C)CCN1CCC(Oc2ccc(NC(=O)c3cccs3)cc2Cl)CC1,96% (active),31%,-6%,97% (active),inactive,inactive,inactive,inactive
O=C(c1ccc(Cl)cc1)N1CCCC(C(=O)N(Cc2nnc(-c3ccccc3Cl)o2)C2CC2)C1 (stereo not given),96% (active),10%,0%,95% (active),inactive,inactive,inactive,inactive
CC(C)NCc1cccc(-c2cccc(NC(=O)c3cccc(C#N)c3)c2)c1,22%,12%,-4%,99% (active),inactive,inactive,inactive,inactive
O=C(/C=C/c1ccc(Cl)c(Cl)c1)NCCCCCN1CCC(NC(=O)Nc2cc(F)ccc2F)CC1,22%,78% (active),3%,98% (active),inactive,inactive,inactive,inactive
CC(C)(C)c1ccc(NC(=O)c2ccc(CN3CCCN(Cc4ccc(F)cc4)CC3)cc2)cc1,7%,55% (active),-1%,87% (active),inactive,inactive,inactive,inactive
Oc1cc(Nc2ccnc3cc(I)ccc23)ccc1F,99% (active),-6%,0%,99% (active),inactive,inactive,inactive,inactive
CCCCCCCCCN1CC[C@@H](CCCc2ccnc3ccc(O)cc23)[C@@H](CC)C1,59% (active),58% (active),-3%,83% (active),inactive,inactive,inactive,inactive
CC1(C)CCCN(Cc2c(O)ccc3c(=O)c(-c4nc5ccccc5s4)c(N)oc23)C1,100% (active),20%,-1%,101% (active),inactive,inactive,inactive,inactive
O=S(=O)(c1cc(Cl)c(Cl)cc1Cl)N1CCCCC(c2ccc(C(F)(F)F)cc2)=N1,99% (active),9%,-1%,98% (active),inactive,inactive,inactive,inactive
CCC[C@@H]([C@@H](CC1CCCCC1)C(=O)N[C@@H](CCOC(=O)NCC)C(=O)Nc1nccs1)N(O)C=O,79% (active),-13%,-7%,101% (active),inactive,inactive,inactive,inactive
O=C(Nc1ccccc1C(F)(F)F)Nc1nn(Cc2c(F)cccc2Cl)cc1Br,86% (active),-15%,-8%,100% (active),inactive,inactive,inactive,inactive
O=S(=O)(NCCN1CCCC1)c1ccc(-c2cccc(CNCCc3cccs3)c2)s1,44%,39%,-2%,99% (active),inactive,inactive,inactive,inactive
CCCCCCCc1c2c(C)c(C(=O)OCC)nc-2cc2n1CC(C)=C2C,10%,11%,1%,89% (active),inactive,inactive,inactive,inactive
COc1ccc(C(=C(C)CC(C)C(=O)O)c2ccccc2)cc1 (stereo not given),-2%,6%,-8%,95% (active),inactive,inactive,inactive,inactive
CC(C)C1C(O)=C(c2ccc3ccccc3c2)C(=O)N1Cc1cccc(F)c1 (stereo not given),82% (active),3%,3%,97% (active),inactive,inactive,inactive,inactive
C[C@H](Cc1ccc(Oc2ccc(C[C@@H](C)NC[C@H](O)c3cccc(Cl)c3)cc2)cc1)NC[C@H](O)c1cccc(Cl)c1,96% (active),99% (active),-3%,100% (active),inactive,inactive,inactive,inactive
